# Results filed as inconclusive are left out. Entries that show only a call come without a potency. Calls of active or inactive are those of the source. Calls come from the whole dose curve; as a rule, active = well fitted inhibition curve with a large enough effect; inconclusive = small, poorly fitted or top-dose-only effect; inactive = flat fitted curve, though single readings scatter. Numbered stars: 1 amine (or outer) side, 2 acyl side, 3 side chain; on linkers, the order of the positions; unused ones are H or OH. Bridge positions count the residues as written; N and C are the ends. Square brackets hold non-standard residues; d marks the D form. Peptide text beside a SMILES is read from it. I, II: the chains in the order shown. Actinocin(9to1) = Cc1c2oc3c(C)ccc(C(=O)[*:1])c3nc-2c(C(=O)[*:2])c(N)c1=O; NMeV = CN[C@H](C(=O)O)C(C)C; Sar = CNCC(=O)O
# Assay: qHTS to identify inhibitors of the type 1 interferon - major histocompatibility complex class I in skeletal muscle: primary screen against the NCATS Pharmaceutical Collection (AID 1347407)
# Settings: human skeletal muscle cells, IFN-b-induced MHC-I HiBiT luminescence, 24 h; series mostly up to 45.9 µM
# Method in brief: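 Luminescence from HiBiT-tagged endogenous HLA-B*08:01 served as the read-out of IFN-beta-induced MHC class I in CRISPR-engineered C25cl48 myoblasts. Cells received 4 ng/ml IFN-beta plus compound (high final 46 uM, […]) for 24 h.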
# Potency is the fitted concentration of half-maximal effect.
row,SMILES,Potency
1,OCc1ccccc1O,inactive
2,CN(C)CCOc1ccccc1Cc1ccccc1,inactive
3,C[C@H](O)C(=O)Nc1c(I)c(C(=O)NC(CO)CO)c(I)c(C(=O)NC(CO)CO)c1I,inactive
4,COc1cc(OC)cc(OC)c1,inactive
5,CN(C)C(=S)SC(=S)N(C)C,inactive
6,CCCCOc1cc(C(=O)NCCN(CC)CC)c2ccccc2n1,inactive
7,COc1cccc(OC)c1C(=O)N[C@@H]1C(=O)N2[C@@H]1SC(C)(C)[C@@H]2C(=O)O,inactive
8,O=C1[C@H]2CCCC[C@H]2C(=O)N1CCCCN1CCN(c2nsc3ccccc23)CC1,inactive
9,COc1cc(C(=S)N2CCOCC2)cc(OC)c1OC,inactive
10,O=C(N/N=C/c1ccccc1O)c1ccncc1,inactive
11,CCN(CC)C(=O)N1CCN(C)CC1,inactive
12,CCN(CCCc1ccccc1)CCCc1ccccc1,inactive
13,COc1cc(N)c(Cl)cc1C(=O)NC1CCN(CCCOc2ccc(F)cc2)CC1OC (stereo unspecified),inactive
14,COc1cc(/C=C/C(=O)O[C@H]2CC[C@]34C[C@]35CC[C@]3(C)[C@@H]([C@H](C)CCC=C(C)C)CC[C@@]3(C)[C@@H]5CC[C@H]4C2(C)C)ccc1O,inactive
15,CCN(CC)C(=O)/C(C#N)=C/c1cc(O)c(O)c([N+](=O)[O-])c1,inactive
16,"Cc1c2oc3c(C)ccc(C(=O)N[C@@H]4C(=O)N[C@H](C(C)C)C(=O)N5CCC[C@H]5C(=O)N(C)CC(=O)N(C)[C@@H](C(C)C)C(=O)O[C@@H]4C)c3nc-2c(C(=O)N[C@@H]2C(=O)N[C@H](C(C)C)C(=O)N3CCC[C@H]3C(=O)N(C)CC(=O)N(C)[C@@H](C(C)C)C(=O)O[C@@H]2C)c(N)c1=O (I: T[dV]P[Sar][NMeV] / II: T[dV]P[Sar][NMeV]; ester I:1-I:C, II:1-II:C; linker I:N-II:N via Actinocin(9to1))",0.938 µM (active)
17,O=C(COc1ccc(Cl)cc1)N1CCN(Cc2ccc3c(c2)OCO3)CC1,inactive
18,NC(=O)C(=O)N/N=C/c1ccc([N+](=O)[O-])o1,inactive

row,SMILES,Potency
1,NCCc1ccn[nH]1,inactive
2,CCCCOc1ccc(OCCCN2CCOCC2)cc1,inactive
3,CN1CCC(=C2c3ccccc3Sc3ccccc32)CC1,inactive
4,C=C1C(=C/C=C2\CCC[C@]3(C)[C@@H]([C@H](C)/C=C/[C@@H](O)C4CC4)CC[C@@H]23)C[C@@H](O)C[C@@H]1O,inactive
5,CCCCS(=O)(=O)N[C@@H](Cc1ccc(OCCCCC2CCNCC2)cc1)C(=O)O,inactive
6,CNCC[C@@H](Oc1ccccc1C)c1ccccc1,inactive
7,COC(=O)CCc1ccc(OCC(O)CNC(C)C)cc1 (stereo unspecified),inactive
8,CC(=O)[C@H]1CC[C@H]2[C@@H]3C[C@H](C)C4=CC(=O)CC[C@]4(C)[C@H]3[C@@H](O)C[C@]12C,inactive
9,CC[N+](CC)(CCNC(=O)C(=O)NCC[N+](CC)(CC)Cc1ccccc1Cl)Cc1ccccc1Cl,inactive
10,CCOC(=O)c1cccc(N)c1,inactive
11,OC[C@H]1O[C@H](O[C@]2(CCl)O[C@H](CCl)[C@@H](O)[C@@H]2O)[C@H](O)[C@@H](O)[C@H]1Cl,inactive
12,NC[C@H]1O[C@H](O[C@H]2[C@H](O)[C@@H](O[C@H]3O[C@H](CO)[C@@H](O)[C@H](N)[C@H]3O)[C@H](N)C[C@@H]2N)[C@H](N)[C@@H](O)[C@@H]1O,inactive
13,CC1(C)O[C@@H]2C[C@H]3[C@@H]4CCC5=CC(=O)CC[C@]5(C)[C@@]4(F)[C@@H](O)C[C@]3(C)[C@]2(C(=O)CCl)O1,inactive
14,CNC(=O)CN(CCN(CCN(CC(=O)[O-])CC(=O)NC)CC(=O)[O-])CC(=O)[O-].O.[Gd+3],inactive
15,Cc1ccnc(NS(=O)(=O)c2ccc(N)cc2)n1,inactive
16,C#C[C@]1(O)CC[C@H]2[C@@H]3CCc4cc(OC5CCCC5)ccc4[C@H]3CC[C@@]21C,inactive
17,CCN(CC)CCNC(=O)COc1ccc(Cl)cc1,inactive
18,Cc1cccn2c(=O)c(-c3nnn[nH]3)cnc12,inactive

# From PubChem BioAssay (NCATS)
